TDP1 cell noCPT – qHTS for Inhibitors of human tyrosyl-DNA phosphodiesterase 1 (TDP1): qHTS in cells in absence of CPT; Potency, µM (top dose mostly 46.2 µM), inactives show at the highest dose activity change, negative = growth inhibition, actives largely listed as inhibitors; actives 15% (n = 420,000); AID 686978, 2013; DT40 Tdp1-/- hTDP1 cells, no CPT, ATP luminescence, 48 h; further: nearly all actives have a fitted effect of over 55% in size
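Growth kinetics read by CellTiter-Glo luminescence after ≥48 hr at 37 °C. Cells: DT40 Tdp1-/- stably carrying human TDP1, 400 per well, compound exposure in the absence of CPT (DMSO vehicle).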
VDR inh – Inhibitors of the vitamin D receptor (VDR): qHTS | Vitamin D3 receptor (Homo sapiens), P11473 | VDR-SRC2-3 peptide fluorescence polarization, 2 h | Potency, µM, for the others: max response, negative = inhibition, actives largely listed as inhibitors | actives 0.93% (n = 400,000)
Target sequence (P11473 whole entry, looked up): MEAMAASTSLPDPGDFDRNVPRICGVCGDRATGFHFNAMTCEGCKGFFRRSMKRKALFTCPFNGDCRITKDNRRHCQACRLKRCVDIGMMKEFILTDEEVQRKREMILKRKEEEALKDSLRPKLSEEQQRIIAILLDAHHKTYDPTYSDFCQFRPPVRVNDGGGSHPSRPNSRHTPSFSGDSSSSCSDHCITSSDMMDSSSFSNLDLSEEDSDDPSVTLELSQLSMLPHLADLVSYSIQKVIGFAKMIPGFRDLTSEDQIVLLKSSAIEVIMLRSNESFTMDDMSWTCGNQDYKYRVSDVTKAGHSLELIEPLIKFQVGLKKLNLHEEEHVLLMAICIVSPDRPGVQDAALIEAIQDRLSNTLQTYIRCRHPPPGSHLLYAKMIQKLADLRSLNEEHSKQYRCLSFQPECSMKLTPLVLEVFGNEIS
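Inhibition of the VDR/SRC2-3 peptide interaction is quantified by fluorescence polarization. Compounds (23 nl, pintool) incubate with the reagents for 2 hours at ambient room temperature.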
GCN5L2 inh – qHTS Assay for Inhibitors of GCN5L2. Histone acetyltransferase KAT2A (Homo sapiens), Q92830. GCN5L2 HAT assay, ThioGlo1 CoA-SH fluorescence. Potency, µM (doses to about 58.9 µM), for the others: top-dose activity change, negative = inhibition, usual class: inhibitors. actives 0.21% (n = 390,000). AID 504327, 2011
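Compounds, pin-transferred from DMSO stocks, meet 20nM GCN5L2 for 15 min before the reaction begins with H3(1-25) peptide (75uM) and acetyl-CoA (70uM). Thiol-reactive ThioGlo1 reports CoA release over 20 min at room temperature.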
TDP1 inh – qHTS Assay for Inhibitors of Tyrosyl-DNA Phosphodiesterase (TDP1). actives 0.28% (n = 350,000). Tyrosyl-DNA phosphodiesterase 1 (Homo sapiens), Q9NUW8. recombinant TDP1, AlphaScreen DNA substrate cleavage. Potency, µM (titrated, usually from 130 µM), inactives show top-dose activity change, negative = inhibition, most hits filed as inhibitors; further: nearly all actives have a fitted effect of over 40% in size
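Steps: enzyme plus compound, 15 min RT; add biotin/phosphotyrosine-FITC oligonucleotide (15 nM final), react 5 min; add donor/acceptor beads (10 ug/ml final), 10 min; read AlphaScreen. Tdp1 at 1 nM final.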
PLK1 PBD inh – qHTS for Inhibitors of PLK1-PDB (polo-like kinase 1 - polo-box domain): Primary Screen. AID 720504, 2013. Plk1 PBD binding of FITC phosphopeptide, fluorescence polarization. Potency, µM, without a hit: max response, negative = inhibition, hits mostly inhibitors. Serine/threonine-protein kinase PLK1 (Homo sapiens), P53350. actives 2.8% (n = 360,000); further: series mostly up to about 57 µM; nearly all actives have a fitted effect of over 65% in size
TDP1 cell CPT – qHTS for Inhibitors of human tyrosyl-DNA phosphodiesterase 1 (TDP1): qHTS in cells in presence of CPT. Potency, µM (series often up to 46.2 µM), inactives show at the highest dose activity change, negative = growth inhibition, most hits filed as inhibitors. AID 686979, 2013. chicken DT40 Tdp1-/-;hTDP1 cells + 20 nM CPT, ATP luminescence, 48 h. actives 12% (n = 420,000); further: nearly all actives have a fitted effect of over 55% in size
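Cell growth measured by CellTiter-Glo luminescence after a minimum 48 h, 37 C compound exposure with 20 nM CPT in Tdp1-knockout DT40 cells stably expressing hTDP1, seeded 400/well; qHTS titration format.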
An asterisk follows results filed as active; ? = inconclusive; . = no result given; ! = not confirmed by another sample; [ ] = dose if it differs, or a comment. Hits are enriched below; roughly 18% of the tested compounds scored in any of these assays. The call rests on the fitted dose curve; in most records, active means well fitted curve in the direction sought with a large enough effect; inconclusive means small, poorly fitted or top-dose-only effect, or another doubt; inactive means no such curve, though single readings can be large; an effect the other way counts as inactive or inconclusive. On the % scale 0 is the no-effect control and ±100 the full control effect; potency means the concentration at half of the fitted maximal effect.

SMILES	TDP1 cell noCPT	VDR inh	GCN5L2 inh	TDP1 inh	PLK1 PBD inh	TDP1 cell CPT
CCOC(=O)c1c(NC(=O)Nc2ccc(F)cc2)sc(C(=O)N(C)C)c1C	?	-2%	-14%	6%	.	?
c1ccc(N/N=C(\Cc2nc3ccccc3[nH]2)c2ccccc2)cc1	?	?	-15%	9%	-10%	?
CCOC(=O)CC(NC(=O)c1cc2cc(OC)ccc2oc1=O)c1ccc(OC)cc1 (stereo not drawn)	-6%	-16%	-17%	-1%	.	?
CC1=Nc2cc(C(=O)N3CCCCC3)ccc2Sc2ccc(C)cc21	?	-14%	-10%	5%	-27%	-17%
Cc1noc(C)c1CSCC(=O)Nc1cc(Cl)ccc1N1CCCCC1	?	-13%	1%	-16%	-1%	-26%
CCOC(=O)N1CCc2c(sc(NCc3ccc(N(CC)CC)cc3)c2C(=O)Nc2cc(OC)ccc2OC)C1	?	-8%	-14%	8%	.	?
COc1ccccc1C(=O)Oc1c(Sc2ccccc2)c(C)nn1-c1ccccc1	?	-30%	-1%	0%	.	?
Nc1sc2c(c1C(=O)NCCc1ccccc1)CCC2	-26%	?	-3%	0%	?	6%
COc1cccc(CCNC(=O)c2ccc(Cn3c(SCc4ccccc4)nc4cccnc43)cc2)c1	21µM*	0%	-3%	2%	.	?
Cc1cc(C)c(Cn2c3ccccc3c3cnn(CC(=O)NC4CCC(C)CC4)c(=O)c32)c(C)c1 (stereo not drawn)	?	0%	-4%	0%	.	13µM*
Cn1nc(C(=O)N2CCN(c3ccccc3F)CC2)c2c1-c1ccccc1S(=O)(=O)C2	?	-4%	-5%	2%	-16%	15µM*!
Cc1cc(N2CCCCC2)nc2ccc(NC(=O)c3ccc(F)cc3)cc12	15µM*	-7%	-3%	5%	.	21µM*
Cc1cccc(C)c1NC(=S)NC(C)CCc1ccccc1 (stereo not drawn)	16µM*	-2%	-3%	3%	-12%	?
CS(=O)(=O)N1CCN(c2ccc(C(=O)NC34CC5CC(CC(C5)C3)C4)cc2[N+](=O)[O-])CC1	9.2µM*	-13%	-2%	7%	27µM*	15µM*
COc1ccc(-c2ccc3c(c2)O[C@H](CN(C)C(=O)Nc2ccccc2F)[C@@H](C)CN([C@H](C)CO)S3(=O)=O)cc1	16µM*	.	.	.	-30%	23µM*
COC(=O)c1ccccc1NC(=O)N1c2ccccc2Sc2ccccc21	?	-3%	-10%	1%	-6%	18µM*
Cc1noc(C)c1C(=O)N1CCC2(CCCN(C(c3ccccc3)c3ccccc3)C2)CC1	23µM*	?	-8%	.	.	?
CCN(CC)S(=O)(=O)c1cccc(NC2=NCC(C)S2)c1 (stereo not drawn)	-3%	26%	-6%	-3%	9%	-23%
Cc1cc(C)c(C(=O)CSc2nnc(N)s2)cc1C	?	?	-7%	0%	9.5µM*	?
CC(/C=N\NC(=O)Cn1c(C)nc2ccccc21)=C\c1ccccc1	8.2µM*	-20%	-14%	-10%	-11%	8.2µM*
COc1ccc(N2CC(C(=O)Nc3ccc(S(=O)(=O)Nc4nccs4)cc3)CC2=O)c(OC)c1 (stereo not drawn)	-17%	-12%	-12%	0%	-9%	16%
CCOc1cc(/C=C(/C#N)c2nc3ccccc3[nH]2)ccc1OCc1ccc(C(=O)O)o1	?	-10%	-9%	-6%	-18%	-23%
O=C(CCC1CCCC1)N[C@@H](Cc1ccc(O)cc1)C(=O)O	2%	-10%	2%	3%	-7%	-7%
O=C(c1ccc(Cl)c(Cl)c1)N1CCC(=O)N(C(COCc2ccc(Cl)cc2)Cc2ccccc2)CC1 (stereo not drawn)	16µM*	-19%	-13%	0%	-6%	?
CCOc1ccc(NC(=O)CNS(=O)(=O)c2ccc(Br)s2)cc1	?	-10%	-5%	1%	.	?
SMILES	TDP1 cell noCPT	VDR inh	GCN5L2 inh	TDP1 inh	PLK1 PBD inh	TDP1 cell CPT
CC(C)Oc1ccc(S(=O)(=O)N2CCOCC2)cc1NC(=O)CSC(=S)N1CCCC1	21µM*	.	.	.	-11%	?
CCCNC(=O)C1(C)CCN(Cc2ccc(OC)c3ccccc23)C1 (stereo not drawn)	21µM*	.	.	.	-1%	?
C1=Cc2ccccc2/C1=C(\Cc1ccncc1)Oc1ccncc1	14µM*	.	.	.	.	11µM*
CCOC(=O)c1c(NC(=O)c2ccc(S(=O)(=O)N(C)C)cc2)sc2c1CCN(C)C2	16µM*	11%	1%	0%	.	23µM*
C=CCSc1nc2c(c(=O)[nH]c(=O)n2C)n1Cc1ccc(C)cc1	?	-15%	-4%	3%	21µM*	?
CC1=NN(C(=S)Nc2ccccc2)C(c2ccccc2)C1 (stereo not drawn)	-11%	-4%	5%	1%	-2%	-3%
CCOc1ccccc1NC(=O)Cn1nnc(C(=O)NCc2ccc3c(c2)OCO3)c1N	2.6µM*	6%	-4%	-17%	-10%	4.1µM*
CCN(CC)S(=O)(=O)c1ccc(Cl)c(NC(=O)COC(=O)c2cc(-c3ccccc3Cl)nc3ccccc23)c1	-28%	4%	-3%	-1%	-2%	-21%
CCOC(=O)C(C)Oc1ccc(NC(=O)C(Cl)Cl)cc1 (stereo not drawn)	-2%	9%	0%	.	-3%	21%
CC(C)(C)c1ccc(-c2nc3[nH]c(=O)cc(NC(=O)c4ccco4)n3n2)cc1	?	-8%	-3%	1%	24µM*	-9%
Cc1cc(C)c2sc(N3CCN(C(=O)C4CC4)CC3)nc2c1	18µM*	6%	8%	-3%	.	29µM*
CC1CN(CC(=O)Nc2cccc(C(=O)Nc3cccc(C(F)(F)F)c3)c2)CC(C)O1 (stereo not drawn)	23µM*	-6%	-5%	4%	-16%	23µM*
C/C(=N\O)c1ccc(Cl)cc1Cl	-12%	3%	0%	3%	3%	5%
Cc1cc(C(C)(C)C)cc(C)c1Cn1c2[n+](c3ccc(C(F)(F)F)cc31)CCCCC2	1.8µM*	-21%	-22%	5%	0%	2.1µM*
COc1cccc(NC(=O)c2cc(-c3cccnc3)nc3c(Cl)cccc23)c1	?	12%	27%	4%	-9%	?
COc1cc(S(=O)(=O)NCCc2c(C)[nH]c3ccc(C)cc23)ccc1Br	?	10%	-20%	12%	.	?
COc1ccccc1N1CCN(C(=O)COc2cccc3ccccc23)CC1	?	15%	-15%	4%	5%	23µM*
CC1=C(C(=O)N2CCCCCC2)CC(CC(=O)NC2CCCC2)C(=O)N1Cc1ccc(C(C)(C)C)cc1 (stereo not drawn)	?	.	.	.	-6%	?
Cn1c(=O)[nH]c(=O)c2c1nc1n2CC(O)CN1c1ccccc1 (stereo not drawn)	8%	15%	7%	.	-11%	13%
